The entries come from a sample that favours hits as a whole.
LASV entry inh – Lassa virus entry inhibition | 300,000 compounds, 1.2% hits | Potency, µM (top dose mostly 37.9 µM), for inactives: at the highest dose activity change, negative = inhibition, hits mostly inhibitors | Lassa virus pseudotype entry inhibition, cell reporter; calls by dose curve; tested in HEK293 cells; further: potency means the concentration at half of the fitted maximal effect; on the % scale 0 is the no-effect control and ±100 the full control effect; nearly all actives have a fitted effect of over 50% in size
Cycloheximide cs – counter-screen hit for Shiga toxin inhibitors, cycloheximide; 300,000 compounds, 12% hits; max response, %; cell reporter, cycloheximide protein synthesis inhibition counterscreen; AID 2314; in the data active means max response mostly above about 13%, no sharp cut-off; inactive means mostly below about 14%; further: read at 38.3 µM for the half of the compounds with a filed dose; 0% is about no effect
MARV entry inh – blocks Marburg virus binding to or entry into cells; Marburg virus pseudotyped entry inhibition, cell reporter; Potency, µM (top dose mostly 37.8 µM), for inactives: at the top dose activity change, negative = inhibition, most hits filed as inhibitors; 300,000 compounds, 1.8% hits; AID 540276; calls by dose curve; tested in HEK293 cells; further: potency means the concentration at half of the fitted maximal effect; on the % scale 0 is the no-effect control and ±100 the full control effect
Shiga inhibitor – inhibitors of Shiga toxin in Vero cells | Vero cells, Shiga toxin protein synthesis inhibition reporter | inhibition, % at 38.7 µM | 290,000 compounds, 9.2% hits | AID 2315; in the data active means inhibition mostly above about 28%, no sharp cut-off; inactive means mostly below about 43%; further: 0% is about no effect
Vaccinia Venus – inhibitors of vaccinia virus (Venus reporter). Vaccinia virus Venus reporter expression, fluorescence. Potency, µM (top dose mostly 36.5 µM), for the others: at the highest dose activity change, negative = inhibition, most hits filed as inhibitors. 330,000 compounds, 0.46% hits. AID 720580; calls by dose curve; tested in A549 cells; further: potency means the concentration at half of the fitted maximal effect; on the % scale 0 is the no-effect control and ±100 the full control effect; nearly all actives have a fitted effect of over 30% in size
Vaccinia mCherry – inhibitors of vaccinia virus infection (mCherry reporter signal). Vaccinia virus mCherry reporter infection, fluorescence. 310,000 compounds, 0.63% hits. AID 720579. Potency, µM (highest dose often 36.5 µM), inactives show top-dose activity change, negative = inhibition, usual class: inhibitors; calls by dose curve; tested in A549 cells; further: potency means the concentration at half of the fitted maximal effect; on the % scale 0 is the no-effect control and ±100 the full control effect; nearly all actives have a fitted effect of over 35% in size
* hit, by the source's call; i = inactive; ? = inconclusive; / = no result shown; + = active, no number; [ ] = remark or other dose.

SMILES	LASV entry inh	Cycloheximide cs	MARV entry inh	Shiga inhibitor	Vaccinia Venus	Vaccinia mCherry
Cc1ccccc1C(=O)Nc1c2c(nn1C(C)(C)C)CS(=O)(=O)C2	-17%[46.1 µM]	-1	-21%[46.1 µM]	20	-8%	i
CC(C)C(=O)N1CCN(c2ccc(NC(=O)COc3ccccc3[N+](=O)[O-])cc2)CC1	?	1	?	25	-30%	-5%
CCOc1ccc(/C=N/NS(=O)(=O)c2ccc(C)cc2)cc1OC	/	-1	/	-3	/	/
CC(=O)N(/N=C1\Sc2ccccc2C1=O)c1ccc(C)cc1C	10µM*	59*	?	121*	0%	-8%
CCN(C[C@H]1N[C@@](CC)(C(=O)OC)[C@H]2C(=O)N(C)C(=O)[C@@H]12)C(=O)COc1ccccc1	/	/	/	/	-5%	-9%
COc1cccc(/C=N/NC(=S)Nc2cccc(C(=O)O)c2)c1O	5.8µM*	13	5.8µM*	30	/	/
Cc1cccc(OCC(=O)N2CCCc3ccccc32)c1	22%[46.1 µM]	5	-18%[46.1 µM]	2	-6%	-1%
Cc1ccc(NC(=O)NCCN2C(=O)C3C4C=CC(C4)C3C2=O)cc1 (stereo not given)	/	112*	2%	134*	/	/
COc1ccc(/C=N/NC(=O)c2cccc(NC(=O)c3ccccc3)c2)c(C(=O)O)c1OC	17%	32*	-25%	28	-6%	i
CCN1/C(=C\C=C2\C(=O)N(C)C(=S)N2C)Sc2ccccc21	15%	28*	31%[46.1 µM]	63*	-2%	11%
COc1ccc(NC(=O)Cn2c(=O)n(Cc3ccccc3Cl)c(=O)c3cc(OC)c(OC)cc32)cc1	1%[46.1 µM]	/	-4%[46.1 µM]	/	-11%	-21%
CS(=O)(=O)N(CC(=O)Nc1ccccc1C(=O)NCc1ccccc1)c1ccc2c(c1)OCCO2	-1%	6	2%	7	-13%	-3%
Cc1ccc(Nc2ncccc2C(N)=O)cc1[N+](=O)[O-]	15%	39*	?	50*	-10%	-3%
CCOC(=O)c1ccc(NC(=O)C2C3CCC(C3)C2C(=O)O)cc1 (stereo not given)	7%	20	?	28	-3%	-10%
CC(C)C(=O)OCC(=O)Nc1ccc(N=Nc2ccccc2)cc1	?	31*	?	46*	-29%	?
c1ccc(-c2ccc(OCCN3CCCC3)cc2)cc1	/	32*	/	52*	/	/
COCC(=O)Nc1nnc(C2CCCCC2)s1	0%	20*	1%[46.1 µM]	53*	-3%	-8%
COc1ccc(Cc2c(C)nn(-c3nc(C)c(C(=O)Nc4ccc(C)cc4C)s3)c2C)cc1	8%[46.1 µM]	/	8%[46.1 µM]	/	-15%	-1%
CS(=O)(=O)N1N=C(c2ccco2)CC1c1ccc(Cl)cc1 (stereo not given)	-2%	30*	?	18	2%	-11%
CC(C)(C)c1ccc(C(=O)NCc2nnc(SCC(=O)NCC3CCCO3)o2)cc1 (stereo not given)	3%	-1	0%	-4	-5%	-6%
O=Nc1c(O)c2ccccc2c2ccccc12	/	/	/	/	10µM*	?
CC/C(O)=C1\C(=O)CCCC1=NCCc1c(C)[nH]c2ccc(C)cc12	/	-1	/	-12	-8%	-23%
Cc1ccc(CN2C(=O)c3ccccc3Sc3ccc(C(=O)N4CCOCC4)cc32)cc1	-23%[46.1 µM]	/	/	/	-11%	i
FC(F)(F)c1ccccc1-n1c(-c2cnccn2)n[nH]c1=S	-21%[46.1 µM]	41*	?	53*	-5%	-6%
O=C(O)CCCC(=O)Nc1ccc(OCc2nc3ccccc3s2)cc1	?	50*	?	98*	-9%	i
Cc1cccc(C(=O)NCC(c2ccco2)N(C)C)c1 (stereo not given)	16%[46.1 µM]	6	?	7	-19%	-7%
Cc1ccsc1/C=N/NC(=O)c1ccc2c(c1)OCCO2	?	23*	3.2µM*	23	-9%	i
Cc1ccc(C)c(CNC(=O)C2CCN(c3nc4ccccc4nc3C(F)(F)F)CC2)c1	10%[46.1 µM]	/	/	/	4%	19%
CSc1nnc(-c2ccccc2N=Cc2c(C)[nH]n(-c3ccc4ccccc4c3)c2=O)c(=O)[nH]1	-5%	33*	-1%[46.1 µM]	37	-23%	/
